{
  "source": "PubChem BioAssay (NCATS)",
  "note": "Where “and” joins values, the source holds several entries; their conditions need not be identical. Equal entries are not always repeated. Results filed as inconclusive are left out. Entries that show only a call come without a potency. Calls of active or inactive are those of the source. Unless noted, calls come from the whole dose curve.",
  "data": [
    {"biological_target": "Bile acid receptor (Homo sapiens) (UniProt Q96RI1)", "sequence (Q96RI1 whole entry, looked up)": "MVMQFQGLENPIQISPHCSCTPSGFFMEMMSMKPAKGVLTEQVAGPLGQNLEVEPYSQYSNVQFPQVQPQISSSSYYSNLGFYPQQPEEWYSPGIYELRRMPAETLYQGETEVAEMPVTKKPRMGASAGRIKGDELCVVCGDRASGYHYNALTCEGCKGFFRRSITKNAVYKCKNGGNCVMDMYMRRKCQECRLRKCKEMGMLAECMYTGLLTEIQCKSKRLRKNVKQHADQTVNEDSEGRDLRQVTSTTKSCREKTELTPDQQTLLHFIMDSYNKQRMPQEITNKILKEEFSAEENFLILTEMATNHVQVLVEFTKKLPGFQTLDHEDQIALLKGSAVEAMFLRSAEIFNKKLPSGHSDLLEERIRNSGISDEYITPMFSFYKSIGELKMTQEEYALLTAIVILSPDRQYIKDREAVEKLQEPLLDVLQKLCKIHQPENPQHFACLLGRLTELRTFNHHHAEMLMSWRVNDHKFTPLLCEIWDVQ", "assay": "qHTS assay for small molecule agonists of farnesoid X receptor signaling (AID 588527)", "conditions": "HEK293T FXR-UAS-bla, beta-lactamase ratio, 16 h; stronger effect = higher value", "outline": "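Read-out: beta-lactamase reporter fluorescence with CCF4 substrate in GeneBLAzer FXR-UAS-bla HEK293T cells, after 16 h compound exposure at 37 C. Response scaled between DMSO basal (0%) and chenodeoxycholic acid at 100 uM (100%).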", "values": [
      {"smiles": "Cc1ccnc2c1NC(=O)c1cccnc1N2C1CC1", "activation": "5.2% (inactive)"},
      {"smiles": "CC[C@H](C)C(=O)O[C@H]1C[C@@H](C)C=C2C=C[C@H](C)[C@H](CC[C@@H]3C[C@@H](O)CC(=O)O3)[C@H]21", "activation": "-3.65% (inactive)"},
      {"smiles": "Clc1ccc(C(c2ccccc2Cl)C(Cl)Cl)cc1", "note": "(stereo unspecified)", "activation": "3.36% (inactive)"},
      {"smiles": "Nc1ccc(O)c(C(=O)O)c1", "activation": "-5.01% (inactive) and -0.178% (inactive)"},
      {"smiles": "Cc1cn([C@H]2C[C@H](N=[N+]=[N-])[C@@H](CO)O2)c(=O)[nH]c1=O", "activation": "-3.84% (inactive)"},
      {"smiles": "CN(C)/N=N/c1nc[nH]c1C(N)=O", "activation": "-3.3% (inactive)"},
      {"smiles": "CC1=C(/C=C/C(C)=C/C=C/C(C)=C/C(=O)Nc2ccc(O)cc2)C(C)(C)CCC1", "activation": "-5.41% (inactive)"},
      {"smiles": "O=c1[nH]cc(F)c(=O)[nH]1", "activation": "-1.24% (inactive)"},
      {"smiles": "Oc1cccc2cccnc12", "activation": "-3.45% (inactive) and -4.35% (inactive)"}
    ]},
    {"biological_target": "Glucocorticoid receptor (Homo sapiens) (UniProt P04150)", "sequence (P04150 whole entry, looked up)": "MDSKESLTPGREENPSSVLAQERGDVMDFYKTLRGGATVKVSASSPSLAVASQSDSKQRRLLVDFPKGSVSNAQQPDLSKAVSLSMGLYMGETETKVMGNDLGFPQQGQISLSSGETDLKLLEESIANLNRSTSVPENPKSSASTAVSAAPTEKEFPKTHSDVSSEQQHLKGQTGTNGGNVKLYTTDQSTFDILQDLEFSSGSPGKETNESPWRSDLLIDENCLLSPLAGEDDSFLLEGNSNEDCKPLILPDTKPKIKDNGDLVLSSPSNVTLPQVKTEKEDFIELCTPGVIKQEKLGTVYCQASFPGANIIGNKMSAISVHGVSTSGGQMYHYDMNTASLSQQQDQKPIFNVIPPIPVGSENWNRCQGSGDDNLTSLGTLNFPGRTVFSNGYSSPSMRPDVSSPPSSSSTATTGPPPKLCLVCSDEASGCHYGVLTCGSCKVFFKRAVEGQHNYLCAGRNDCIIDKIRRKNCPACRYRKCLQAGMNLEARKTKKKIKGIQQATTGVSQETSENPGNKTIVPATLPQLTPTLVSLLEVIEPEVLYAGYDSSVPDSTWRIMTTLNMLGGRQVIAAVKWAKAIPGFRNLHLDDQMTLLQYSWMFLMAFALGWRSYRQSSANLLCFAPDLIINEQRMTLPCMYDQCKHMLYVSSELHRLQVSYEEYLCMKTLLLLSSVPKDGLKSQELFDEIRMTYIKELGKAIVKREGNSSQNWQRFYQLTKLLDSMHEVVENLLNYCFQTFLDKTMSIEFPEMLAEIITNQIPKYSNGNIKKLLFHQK", "assay": "qHTS assay for small molecule agonists of glucocorticoid receptor signaling (AID 588532; active = well fitted curve in the direction sought with a large enough effect in the signal ratio, with a control signal flat; the % refers to the signal ratio)", "conditions": "HeLa MMTV-bla, beta-lactamase ratio, agonist, 18 h; stronger effect = higher value; percent of dexamethasone control, DMSO zero", "outline": "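Quantitative HTS using CellSensor MMTV-bla HeLa cells in charcoal/dextran-treated serum; compounds tested up to 92 uM. After 18 h at 37 C, CCF4 dye reported reporter induction.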", "values": [
      {"smiles": "CCOP(=S)(OCC)Oc1cc(C)nc(C(C)C)n1", "activation": "-2.71% (inactive)"},
      {"smiles": "CC(COc1ccccc1)N(CCCl)Cc1ccccc1", "note": "(stereo unspecified)", "activation": "-12.9% (inactive)"},
      {"smiles": "Oc1cc(Cl)ccc1Oc1ccc(Cl)cc1Cl", "activation": "-14.4% (inactive)"}
    ]},
    {"biological_target": "Peroxisome proliferator-activated receptor delta (Homo sapiens) (UniProt Q03181)", "sequence (Q03181 whole entry, looked up)": "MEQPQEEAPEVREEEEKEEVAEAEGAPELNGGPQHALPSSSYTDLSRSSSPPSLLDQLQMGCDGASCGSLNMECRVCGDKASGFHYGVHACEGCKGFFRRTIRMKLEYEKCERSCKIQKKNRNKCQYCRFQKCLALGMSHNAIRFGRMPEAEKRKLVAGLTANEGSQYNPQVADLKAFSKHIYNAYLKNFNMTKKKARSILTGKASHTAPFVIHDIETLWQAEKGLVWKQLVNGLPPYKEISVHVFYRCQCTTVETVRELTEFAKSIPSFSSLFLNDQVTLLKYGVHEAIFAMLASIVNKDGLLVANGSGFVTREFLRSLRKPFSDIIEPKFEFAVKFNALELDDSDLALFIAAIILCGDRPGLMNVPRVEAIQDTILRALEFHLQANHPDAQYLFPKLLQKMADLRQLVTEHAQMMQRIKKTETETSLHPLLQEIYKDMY", "assay": "qHTS assay for small molecule agonists of peroxisome proliferator-activated receptor delta signaling (AID 588534)", "conditions": "HEK293T PPARdelta-UAS-bla, beta-lactamase ratio, 18 h; series mostly up to 76.7 µM", "outline": "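Cells carrying a PPAR-delta beta-lactamase reporter were treated with compounds for 18 h at 37 °C in agonist mode. CCF4 fluorescence was read after 2 h; EC50 and efficacy from Hill fits.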", "values": [
      {"smiles": "O=NN(CCCl)C(=O)NCCCl", "outcome": "inactive"},
      {"smiles": "Cc1ncc([N+](=O)[O-])n1CCO", "outcome": "inactive"},
      {"smiles": "NC(=O)N/N=C/c1ccc([N+](=O)[O-])o1", "outcome": "inactive"},
      {"smiles": "O=C1CCC(N2C(=O)c3ccccc3C2=O)C(=O)N1", "note": "(stereo unspecified)", "outcome": "inactive"},
      {"smiles": "O=C1NC(=O)C(c2ccccc2)(c2ccccc2)N1", "outcome": "inactive"},
      {"smiles": "Cc1ccnc2c1NC(=O)c1cccnc1N2C1CC1", "outcome": "inactive"},
      {"smiles": "CCCc1cc(=O)[nH]c(=S)[nH]1", "outcome": "inactive"},
      {"smiles": "C[C@](N)(Cc1ccc(O)c(O)c1)C(=O)O", "outcome": "inactive"},
      {"smiles": "COc1cc(Cc2cnc(N)nc2N)cc(OC)c1OC", "outcome": "inactive"},
      {"smiles": "CCN(CC)C(=S)SSC(=S)N(CC)CC", "outcome": "inactive"},
      {"smiles": "CCOP(=S)(OCC)Oc1cc(C)nc(C(C)C)n1", "outcome": "inactive"},
      {"smiles": "CCCNC(=O)NS(=O)(=O)c1ccc(Cl)cc1", "outcome": "inactive"},
      {"smiles": "OCCOCCN1CCN(C(c2ccccc2)c2ccc(Cl)cc2)CC1", "note": "(stereo unspecified)", "outcome": "inactive"},
      {"smiles": "NS(=O)(=O)c1cc2c(cc1Cl)NC=NS2(=O)=O", "outcome": "inactive"},
      {"smiles": "CC(COc1ccccc1)N(CCCl)Cc1ccccc1", "note": "(stereo unspecified)", "outcome": "inactive"},
      {"smiles": "OC(Cn1cncn1)(Cn1cncn1)c1ccc(F)cc1F", "outcome": "inactive"},
      {"smiles": "CC[C@H](C)C(=O)O[C@H]1C[C@@H](C)C=C2C=C[C@H](C)[C@H](CC[C@@H]3C[C@@H](O)CC(=O)O3)[C@H]21", "outcome": "inactive"},
      {"smiles": "NC[C@H](O)c1ccc(O)c(O)c1", "outcome": "inactive"},
      {"smiles": "COc1cccc2c1C(=O)c1c(O)c3c(c(O)c1C2=O)C[C@@](O)(C(=O)CO)C[C@@H]3O[C@H]1C[C@H](N)[C@H](O)[C@H](C)O1", "outcome": "inactive"},
      {"smiles": "CS(=O)(=O)OCCCCOS(C)(=O)=O", "outcome": "inactive"},
      {"smiles": "Clc1ccc(C(c2ccccc2Cl)C(Cl)Cl)cc1", "note": "(stereo unspecified)", "outcome": "inactive"},
      {"smiles": "Nc1ccc(O)c(C(=O)O)c1", "outcome": "inactive"},
      {"smiles": "Nc1cc(-c2ccncc2)c[nH]c1=O", "outcome": "inactive"},
      {"smiles": "Cc1cn([C@H]2C[C@H](N=[N+]=[N-])[C@@H](CO)O2)c(=O)[nH]c1=O", "outcome": "inactive"},
      {"smiles": "CN(C)/N=N/c1nc[nH]c1C(N)=O", "outcome": "inactive"},
      {"smiles": "CC1=C(/C=C/C(C)=C/C=C/C(C)=C/C(=O)Nc2ccc(O)cc2)C(C)(C)CCC1", "outcome": "inactive"},
      {"smiles": "CC(=O)N[C@@H](CS)C(=O)O", "outcome": "inactive"},
      {"smiles": "Nc1ncn([C@@H]2O[C@H](CO)[C@@H](O)[C@H]2O)c(=O)n1", "outcome": "inactive"},
      {"smiles": "O=c1[nH]cc(F)c(=O)[nH]1", "outcome": "inactive"},
      {"smiles": "N=C(N)c1ccc(OCCCCCOc2ccc(C(=N)N)cc2)cc1", "outcome": "inactive"},
      {"smiles": "Cn1cnc([N+](=O)[O-])c1Sc1ncnc2nc[nH]c12", "outcome": "inactive"},
      {"smiles": "C[C@@H]1C[C@H]2[C@@H]3CCC4=CC(=O)C=C[C@]4(C)[C@@]3(F)[C@@H](O)C[C@]2(C)[C@@]1(O)C(=O)CO", "outcome": "inactive"},
      {"smiles": "CN(C)CCCN1c2ccccc2Sc2ccc(Cl)cc21", "outcome": "inactive"},
      {"smiles": "O=c1[nH]cnc2c1ncn2[C@H]1CC[C@@H](CO)O1", "outcome": "inactive"},
      {"smiles": "Oc1cccc2cccnc12", "outcome": "inactive"},
      {"smiles": "Oc1cc(Cl)ccc1Oc1ccc(Cl)cc1Cl", "outcome": "inactive"},
      {"smiles": "Cc1ccc(S(=O)(=O)NC(=O)NN2CCCCCC2)cc1", "outcome": "inactive"}
    ]},
    {"system": "not listed separately", "assay": "qHTS assay for small molecule antagonists of peroxisome proliferator-activated receptor delta signaling (AID 588535; active = well fitted inhibition curve with a large enough effect in the signal ratio, with a control signal flat, not every such curve was filed as active; the % refers to the signal ratio;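 for max response: cells co-treated with a PPAR-delta agonist as stimulator during compound exposure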)", "conditions": "HEK293T PPARd-UAS-bla, beta-lactamase FRET ratio, 18 h; 460 nm channel", "outline": "(§1)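 HEK293T PPAR-delta-UAS-bla cells, 4000/well, 2% charcoal/dextran FBS; 5 h 37 C; cpd titration; 18 h 37 C; CCF4 2 h RT; FI 460/530 nm; Hill fit → IC50, efficacy.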", "values": [
      {"smiles": "CCOP(=S)(OCC)Oc1cc(C)nc(C(C)C)n1", "max response": "-10.2% and 44.9%"},
      {"smiles": "Oc1cccc2cccnc12", "max response": "-10.4% and -24.8%"},
      {"smiles": "Oc1cc(Cl)ccc1Oc1ccc(Cl)cc1Cl", "max response": "38.5%"}
    ]},
    {"biological_target": "Peroxisome proliferator-activated receptor delta (Homo sapiens) (UniProt Q03181)", "assay": "qHTS assay for small molecule antagonists of peroxisome proliferator-activated receptor delta signaling (AID 588535);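 for max response: cells co-treated with a PPAR-delta agonist as stimulator during compound exposure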", "conditions": "HEK293T PPARd-UAS-bla, beta-lactamase FRET ratio, 18 h; series mostly up to 76.7 µM", "outline": "as §1", "values": [
      {"smiles": "CCOP(=S)(OCC)Oc1cc(C)nc(C(C)C)n1", "outcome": "inactive"},
      {"smiles": "Oc1cccc2cccnc12", "outcome": "inactive"},
      {"smiles": "Oc1cc(Cl)ccc1Oc1ccc(Cl)cc1Cl", "outcome": "inactive"}
    ]},
    {"biological_target": "Peroxisome proliferator-activated receptor gamma (Homo sapiens) (UniProt P37231)", "sequence (P37231 whole entry, looked up)": "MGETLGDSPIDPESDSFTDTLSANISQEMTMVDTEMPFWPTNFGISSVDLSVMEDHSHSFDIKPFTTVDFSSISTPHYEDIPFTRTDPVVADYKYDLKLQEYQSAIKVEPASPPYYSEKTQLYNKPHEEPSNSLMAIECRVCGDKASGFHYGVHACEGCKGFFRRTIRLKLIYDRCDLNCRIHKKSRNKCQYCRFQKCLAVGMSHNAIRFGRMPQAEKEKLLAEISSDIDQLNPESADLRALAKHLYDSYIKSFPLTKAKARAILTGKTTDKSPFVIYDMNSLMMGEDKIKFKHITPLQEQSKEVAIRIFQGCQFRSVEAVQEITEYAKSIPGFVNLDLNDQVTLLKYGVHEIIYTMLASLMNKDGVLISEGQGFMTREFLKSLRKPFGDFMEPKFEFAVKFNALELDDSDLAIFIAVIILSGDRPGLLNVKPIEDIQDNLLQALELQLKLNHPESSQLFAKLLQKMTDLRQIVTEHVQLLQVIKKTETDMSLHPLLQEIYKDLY", "assay": "qHTS assay for small molecule agonists of peroxisome proliferator-activated receptor gamma signaling (AID 588536; active = well fitted curve in the direction sought with a large enough effect in the signal ratio, with a control signal flat, not every such curve was filed as active; the % refers to the signal ratio)", "conditions": "HEK293 PPARg-UAS-bla, beta-lactamase ratio, 16 h, percent of rosiglitazone response, DMSO as zero; series mostly up to 76.7 µM", "outline": "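Test agents, titrated, stimulated HEK293 UAS-bla cells overnight (16 h, 37 C). Substrate CCF4 was then added for two hours at room temperature before fluorescence reading.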", "values": [
      {"smiles": "CCOP(=S)(OCC)Oc1cc(C)nc(C(C)C)n1", "outcome": "inactive"},
      {"smiles": "Oc1cccc2cccnc12", "outcome": "inactive"},
      {"smiles": "Oc1cc(Cl)ccc1Oc1ccc(Cl)cc1Cl", "outcome": "inactive"}
    ]},
    {"biological_target": "Peroxisome proliferator-activated receptor gamma (Homo sapiens) (UniProt P37231)", "assay": "qHTS assay for small molecule antagonists of peroxisome proliferator-activated receptor gamma signaling (AID 588537; active = well fitted inhibition curve with a large enough effect in the signal ratio, with a control signal flat, not every such curve was filed as active; the % refers to the signal ratio;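 note: reporter cells co-stimulated with 50 nM rosiglitazone agonist during compound treatment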)", "conditions": "HEK293 PPARg-UAS-bla, beta-lactamase ratio, antagonist mode; series mostly up to 76.8 µM", "outline": "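Antagonist mode, beta-lactamase reporter in HEK293; charcoal/dextran FBS 1%; 3000 cells/well, 37 C 6-6.5 h; cpd titration + rosiglitazone 50 nM final, 16 h 37 C; CCF4, 2 h RT; 460/530 nm; Hill fit → IC50, efficacy.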", "values": [
      {"smiles": "CCOP(=S)(OCC)Oc1cc(C)nc(C(C)C)n1", "Potency": "inactive"},
      {"smiles": "Oc1cccc2cccnc12", "Potency": "inactive"},
      {"smiles": "Oc1cc(Cl)ccc1Oc1ccc(Cl)cc1Cl", "Potency": "inactive"}
    ]}
  ]
}
